Source: PubChem BioAssay
Cruzain noTriton – blocks cruzain activity in detergent-free assay; Potency, µM, for the others: max response, negative = inhibition, hits mostly inhibitors; actives 2.3% (n = 200,000); purified cruzain, Z-FR-AMC fluorescence, no detergent; P25779; AID 1476;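 note: plate controls were enzyme without inhibitor for no effect and buffer without enzyme for full effect; nearly all actives have a fitted effect of over 40% in size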
Target sequence (P25779 123-467 limits assumed): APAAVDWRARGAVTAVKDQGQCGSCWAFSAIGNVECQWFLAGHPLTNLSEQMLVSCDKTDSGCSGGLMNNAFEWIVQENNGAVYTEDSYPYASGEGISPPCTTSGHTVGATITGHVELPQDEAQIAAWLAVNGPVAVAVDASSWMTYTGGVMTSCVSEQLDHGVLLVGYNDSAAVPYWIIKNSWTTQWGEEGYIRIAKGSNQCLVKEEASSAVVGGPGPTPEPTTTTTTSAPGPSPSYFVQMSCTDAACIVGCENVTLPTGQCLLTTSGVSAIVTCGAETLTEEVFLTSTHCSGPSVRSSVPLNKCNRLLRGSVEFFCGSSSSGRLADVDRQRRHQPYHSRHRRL
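Detergent-free condition (0.00005% Triton X-100) in acetate buffer pH 5.5 with DTT. 1.5 nM enzyme and compound were pre-mixed 15 min, then 2 uM Z-FR-AMC substrate added; reaction progress from fluorescence change between first and third reads (60 s).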
Cruzain Triton – cruzain (T. cruzi) inhibition with detergent | P25779 | purified cruzain, Z-FR-AMC fluorescence, 0.01% Triton | Potency, µM, without a hit: max response, negative = inhibition, hits mostly inhibitors | actives 0.43% (n = 200,000) | AID 1478;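 note: plate controls were neutral wells for no effect and buffer without enzyme for full effect; nearly all actives have a fitted effect of over 40% in size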
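Steps: dispense cruzain (1.5 nM final) in acetate buffer pH 5.5 with DTT and 0.01% Triton X-100; pin-transfer compounds; incubate 15 min RT; add Z-FR-AMC (2 uM final); read fluorescence every 30 s, using the 60 s intensity change.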
Numbers without * were called inactive; u = inconclusive. Compounds with a hit are over-represented: about 2.5% of the library has one in this group of screens. Calls come from the whole dose curve; as a rule, active = well fitted curve in the direction sought with a large enough effect; inconclusive = small, poorly fitted or top-dose-only effect, or another doubt; inactive = no such curve, though single readings can be large; an effect the other way counts as inactive or inconclusive. Potency is the fitted concentration of half-maximal effect.

SMILES	Cruzain noTriton	Cruzain Triton
Cc1ccc(C(=O)Nc2ccc3oc(-c4cc(Br)ccc4Cl)nc3c2)cc1	6%	-2%
CCCC1=NN2C(=N)/C(=C\c3cc(C)n(-c4cc(C)cc(C)c4)c3C)C(=O)N=C2S1	u	-7%
CCC(=O)N1CCc2cc(S(=O)(=O)NC(C(=O)NCCc3ccc(Cl)cc3)C(C)C)ccc21 (configuration not stated)	-13%	0%
COc1cc(NC(=O)c2cccs2)c(C(=O)OCC(=O)c2cc(C)n(-c3ccccc3)c2C)cc1OC	3.2µM*	-11%
O=C1OCCN1C(=O)[C@H]1[C@H](c2ccc([N+](=O)[O-])cc2)C(c2ccccc2)=NN1c1ccc(Br)cc1	14µM*	-3%
COc1ccc(-n2ncc(C(=O)NCc3ccccc3)c2C2CCN(C(=O)OC(C)(C)C)CC2)cc1	u	-8%
Cc1ccc(-n2nc3ccc(NC(=O)/C=C/c4ccco4)cc3n2)cc1	16µM*	-7%
O=[N+]([O-])c1ccc(CCNc2cccc3ccccc23)c([N+](=O)[O-])c1	25µM*	-1%
COc1ccccc1CNc1ncnc2c1c(-c1ccccc1)cn2-c1ccc(Br)cc1	7.9µM*	-1%
CN1/C(=C\C=Nc2ccccc2)C(C)(C)c2ccccc21	-1%	-4%
Cn1cc(C(=O)O)c(=O)c2cc(S(=O)(=O)N3CCOCC3)ccc21	3%	2%
c1ccc(-c2ccc(Oc3cc(N4CCOCC4)nc(-c4ccccc4)n3)cc2)cc1	10µM*	4%
COc1ccc(NCc2nnc(SCC(=O)Nc3nc(-c4ccccc4)cs3)n2-c2ccccc2)cc1	25µM*	-1%
O=C(NCc1ccccc1Cl)c1cc2c(s1)-c1ccccc1SC2	25µM*	-5%
CN(C)c1ccc(N=O)cc1	32µM*	25µM*
CCN(CC)CCNC(=O)c1ccc(CSc2nc3ccncc3n2Cc2cccc(F)c2)cc1	-6%	-8%
CCOC(=O)c1cc(-c2ccccc2)sc1NC(=O)CC	1%	-9%
CC(C)=CCc1c(O)cc(O)c2c1O[C@H](c1ccccc1)CC2=O	8%	-7%
NCc1ccc(C(=O)O)cc1	2%	12%
CCOc1ccc(OCC)c(NC(=O)CCc2nc3cccnc3n2Cc2cccs2)c1	u	-8%
Cc1cc(=O)oc2c(CN3CCN(C)CC3)c(O)c(Cl)cc12	u	-22%
Cc1sc2nc(COC(=O)c3ccc(N4CCCC4)c([N+](=O)[O-])c3)[nH]c(=O)c2c1C	u	-7%
Cc1ccc(O)c(C=Nc2ccc3[nH]ncc3c2)c1	7%	u
CC(=O)N1CCc2c(sc3c2c(=O)n(-c2ccc(C)cc2)c(=O)n3CC(=O)Nc2ccccc2)C1	u	-6%
CCOC(=O)c1c(NC(=O)CSc2nnc3ccccn23)sc2c1CCC2	13%	-7%
SMILES	Cruzain noTriton	Cruzain Triton
CC(=O)c1cccc(-n2c(=O)c3c4c(sc3n(Cc3ccccc3Cl)c2=O)CN(C(C)=O)CC4)c1	3%	-1%
COc1ccc(/C=C(\C#N)c2nc3ccc(C)cc3[nH]2)cc1Oc1ccc(C(F)(F)F)cc1[N+](=O)[O-]	5µM*	-2%
CN1CCN(C(=O)Nc2cccc(Cl)c2)c2cccnc21	-29%	-18%
Cc1ccc(Cl)cc1NC(=O)c1ccc2nc(CCc3ccccc3)oc2c1	2%	-2%
Cc1ccc(/C=C/C(=O)NC2CCCCCCC2)o1	20µM*	22µM*
Cn1c(=O)c2c(nc(N/N=C/c3ccc(OC(=O)c4ccco4)cc3)n2Cc2ccc(F)cc2)n(C)c1=O	u	-15%
O=C(O)[C@H](C1NCCS1)N1Cc2ccccc2C1 (some centres not stated)	1%	10%
CCc1cc2c(nc1CC)CCN(CC/C(C)=N/O[C@@H](C)c1cc(-c3c(C)cc(C)cc3C)no1)C2	-2%	-5%
C[N+](C)(C)C(C1=CCCC1=O)c1ccccc1 (configuration not stated)	3%	1%
O=C(NCCc1csc2nc(-c3ccccc3F)nn12)C(=O)Nc1cc(F)ccc1F	-5%	-1%
C[C@@H]1CCCC(CC(=O)O)(CC(=O)O)C1	13%	2%
N.N.N.N.N.N.N.N.N.N.N.N.N.N.O.O.[Cl-].[Cl-].[Cl-].[Cl-].[Cl-].[Cl-].[Ru].[Ru].[Ru]	-10%	-6%
Cc1ccc(Cl)cc1N1CCN(C(=O)c2ccc3c(c2)CCN3S(=O)(=O)c2ccccc2)CC1	u	0%
CCNc1c(NC(=O)c2cc(OCC)c(OCC)c(OCC)c2)c(=O)oc2ccccc12	6%	-1%
COc1ccc(NC(=O)Nc2nnc(-c3ccccc3SCc3ccccc3)s2)cc1	10µM*	8%
CCOc1ccc2nc(NC(=O)Nc3ccccc3)sc2c1	u	4%
Cc1ccc(-c2nnn(CC(=O)N3c4ccccc4CCc4ccccc43)n2)cc1	u	-4%
CCOc1ccc(S(=O)(=O)c2c(C(=O)c3ccc(C)cc3)cnc3cc4c(cc23)OCCO4)cc1	6.3µM*	-5%
Cc1ccccc1Nc1c(-c2ccc(Br)cc2O)nc2sccn12	20µM*	-4%
COc1ccccc1OCCSc1nc(-c2ccc(C(C)(C)C)cc2)nc2cc(=O)[nH]n12	-9%	-6%
